Screening data deposited in PubChem by National Center for Advancing Translational Sciences (NCATS).
Rows were chosen to be rich in hits. Some 14% of all compounds tested hit in one or more screens of this group.
HCMV antiviral – blocks human cytomegalovirus replication; HFF cells, HCMV-luciferase reporter, 72 h; stronger effect = lower value; activity change, negative = inhibition, % at 57.5 µM; 410,000 tested, 4.5% active; AID 1259415; in the data active = activity change below about -60%; inconclusive = no clear call, values can overlap the other calls; inactive = above about -39%
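Luciferase read-out from HCMV-luciferase-infected HFFs (MOI 1 PFU/cell) 72 h post infection at 37C; compounds added after 16 h cell attachment; activity normalized between buffer-only basal and Salinomycin (10uM) inhibitor controls.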
Lassa entry inh – Lassa virus entry inhibition | Lassa virus pseudotype entry inhibition, cell reporter | Potency, µM (titrated, usually from 37.9 µM), without a hit: at the highest dose activity change, negative = inhibition, most hits filed as inhibitors | 300,000 tested, 1.2% active | AID 540256; calls by dose curve; tested in HEK293 cells; also: potency is read from the fitted curve at half-maximal effect; nearly all actives have a fitted effect of over 50% in size
MARV entry inh – Marburg virus entry inhibition; 300,000 tested, 1.8% active; Potency, µM (series often up to 37.8 µM), for inactives: at the top dose activity change, negative = inhibition, hits mostly inhibitors; Marburg virus pseudotyped entry inhibition, cell reporter; AID 540276; calls by dose curve; tested in HEK293 cells; also: potency is read from the fitted curve at half-maximal effect
Pf growth 48h – P. falciparum growth inhibition at 48 hours (one generation) | P. falciparum luciferase growth in erythrocytes, 48 h | Potency, µM (titrated, usually from 28.7 µM), inactives show at the highest dose activity change, negative = inhibition, usual class: inhibitors | 310,000 tested, 5.9% active | AID 504832; also: potency is read from the fitted curve at half-maximal effect
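Erythrocytes infected with P. falciparum carrying an integrated firefly luciferase reporter (2% hematocrit, 0.1% parasitemia final) were exposed to compounds in RPMI 1640 with 0.5% Albumax at 37 C, 5% CO2. Growth inhibition was scored as reduced luminescence.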
HCV inh – blocks hepatitis C virus; Huh7.5.1 HCVcc-Cre infection, luciferase reporter, 44 h; Potency, µM (doses to about 41.8 µM), for inactives: at the top dose activity change, negative = inhibition, actives largely listed as inhibitors; 340,000 tested, 3.4% active; AID 651820; also: potency is read from the fitted curve at half-maximal effect
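Cells (1,000/well) were plated 4 h before compound, then infected with HCVcc-Cre virus (~0.5 moi). After 44 h further culture, infection was read as luciferase luminescence following a 15 min substrate incubation at room temperature.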
Pf growth 96h – P. falciparum growth inhibition at 96 hours | P. falciparum luciferase reporter growth, 96 h | Potency, µM (series often up to 28.7 µM), for inactives: at the highest dose activity change, negative = inhibition, most hits filed as inhibitors | 320,000 tested, 6.9% active | AID 504834; also: potency is read from the fitted curve at half-maximal effect
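Plates of compound plus infected erythrocytes (2% hematocrit, 0.05% parasitemia final) incubate 96 hours, 37 C, 5% CO2. Detection reagent added; reduced luminescence from the parasites' luciferase reporter flags inhibition.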
An asterisk follows results filed as active; ? = inconclusive; nt = no result given; [ ] = remark or other dose. Unless noted, calls follow the shape of the dose curve; as a rule, active = well fitted inhibition curve with a large enough effect; inconclusive = small, poorly fitted or top-dose-only effect, or another doubt; inactive = no such curve, though single readings can be large or run the other way. % is scaled to controls: 0 for no effect and ±100 for the full control effect.

SMILES	HCMV antiviral	Lassa entry inh	MARV entry inh	Pf growth 48h	HCV inh	Pf growth 96h
O=[N+]([O-])c1ccc(O)c(C2CCCCC2)c1	-94*	?	?	nt	?	nt
CC1CCc2c(sc3nc(CN4CCOCC4)nc(N4CCc5ccccc5C4)c23)C1 (stereo not drawn)	2	-11%	?	13µM*	?	4.7µM*
CSc1ccc(CN(C)C(=O)C(c2ccccc2)c2ccccc2)cc1	-33	nt	nt	8.3µM*	?	?
Cn1c(=O)c2c(nc(NCCc3ccccc3)n2Cc2ccc(F)cc2)n(C)c1=O	-24	nt	nt	12µM*	?	?
COCc1nn2c(N)c(-c3ccccc3)cnc2c1-c1ccccc1	20	?	12%[46.1 µM]	60%	-4%	?
Cc1ccc(NC(=O)CN2CCN(C(=O)C3CC3)CC2)c(F)c1	-4	nt	nt	nt	nt	nt
COc1ccc(C2C(C(C)=O)=C(O)C(=O)N2c2ccc(C)cc2)cc1 (stereo not drawn)	-19	nt	nt	10%[0.00184 µM]	7%	-1%
Cc1nn(Cc2cccc(F)c2)c(C)c1NC(=O)c1ccc(COc2ccccc2Cl)cc1	-76*	-32%[14.3 µM]	-8%	13µM*	10µM*	nt
COc1ccc(C(=O)OCc2c(F)cccc2Cl)cc1S(=O)(=O)N1CCOCC1	22	nt	nt	?	?	?
Cc1cc(Cl)c2oc(C(=O)N3CCN(c4ccncc4)CC3)c(C)c2c1	-40	?	3.5µM*	nt	1.3µM*	nt
Cc1cc(C)c(NC(=O)C2CCCN(C(=O)c3cnn(-c4ccccc4)c3-n3cccc3)C2)c(C)c1 (stereo not drawn)	-20	-3%[46.1 µM]	-18%[46.1 µM]	nt	nt	nt
CNC(=O)c1ccc(-n2nc(C)cc2-c2ccccc2)cc1	-16	22%	-3%	1.7µM*	-6%	?
O=C1OC(/C(=C\Nc2ccc(F)cc2F)[N+](=O)[O-])c2ccccc21 (stereo not drawn)	-30	-31%	-6%[46.1 µM]	?	20%	-197%
COc1ccc(S(=O)(=O)c2cnc3ccccc3n2)cc1	44	-8%[46.1 µM]	?	?	2%	13µM*
Cc1ccc(S(=O)(=O)N(C)C[C@@H]2OCc3cnnn3CCCC(=O)N([C@H](C)CO)C[C@H]2C)cc1	13	nt	nt	nt	nt	nt
Cc1ccc(-c2nnn(CC(=O)N(CC(=O)NC(C)C)c3cnc4ccccc4c3)n2)o1	2	15%	-3%	-5%	-3%	-1%
O=S(=O)(Nc1ccc(NS(=O)(=O)c2ccccc2)cc1)c1ccccc1	-14	nt	nt	nt	nt	nt
COc1ccc(CCNC(=O)c2ccc(-c3ccc([N+](=O)[O-])cc3)o2)cc1OC	-69*	?	?	-15%	-25%	?
COCCNC(=S)N1C[C@H]2CON(C)[C@H]2C[C@H]1c1ccccc1Br	-11	nt	nt	nt	nt	nt
CC(C)C[C@H]1CN([C@@H](Cc2ccccc2)CN2CCC[C@H]2CN2C(=O)C(=O)NC[C@@H]2Cc2ccc(O)cc2)C(=O)C(=O)N1CCc1ccccc1	-30	nt	nt	nt	nt	nt
CCOC(=O)c1ccc(Oc2c(C)oc3cc(OS(C)(=O)=O)ccc3c2=O)cc1	-77*	5%	?	14%	?	-21%
CCc1ccc(N(C(=O)C(F)(F)F)C(C(=O)NC2CCCCC2)c2ccncc2)cc1 (stereo not drawn)	-17	4%	?	13µM*	16%	2.6µM*
COc1ccc2nc(N(CCN(C)C)C(=O)/C=C/c3cccs3)sc2c1	-70*	nt	nt	?	?	?
CCOc1cccc(Nc2nn(-c3ccc(OC(F)(F)F)cc3)nc2C(C)=O)c1	-13	?	-1%[46.1 µM]	nt	nt	nt
CN1CCN(C(c2ccc(C(F)(F)F)cc2)c2ccc3cccnc3c2O)CC1 (stereo not drawn)	-97*	7.9µM*	?	?	11µM*	?
SMILES	HCMV antiviral	Lassa entry inh	MARV entry inh	Pf growth 48h	HCV inh	Pf growth 96h
Cc1ccc(N=c2oc3cc(O)ccc3cc2C(N)=O)cc1	-80*	?	?	-1%	11µM*	25%
OC(c1cc(C(F)(F)F)nc2c(C(F)(F)F)cccc12)C1CCCCN1 (stereo not drawn)	-99*	nt	nt	0.0093µM*	?	0.0037µM*
CCCN1CCN(c2nnc(-n3cccc3C(=O)Nc3cc(Cl)ccc3C)s2)CC1	0	5%[46.1 µM]	nt	nt	nt	nt
CNc1nc2cnc(-c3cc(OC)c(OC)c(OC)c3)cc2n1Cc1ccccc1	53	nt	nt	nt	nt	nt
Cc1cc(C)c2c(n1)SCCN2C(=O)Nc1ccc(C(=O)Nc2cc(Cl)ccc2C)cc1	?	-1%[46.1 µM]	nt	nt	nt	nt
COc1ccc(Br)cc1/C=N/NC(=O)c1ccc(COc2ccc3c(c2)CCC3)o1	73	23%	?	?	?	48%
CCOC(=O)c1cccc(NC(=S)N2CCN(c3ncc4c(=O)c(C(=O)O)cn(CC)c4n3)CC2)c1	?	-5%	?	-3%	5%	8%
COc1ccc(-c2cc(=O)oc3c(C)c(O)ccc23)cc1	-72*	nt	nt	0%	-6%	0%
COc1cc(CNC(=O)C2CCCCN2S(=O)(=O)c2ccc(F)cc2)cc(OC)c1OC (stereo not drawn)	-5	5%[46.1 µM]	nt	nt	nt	nt
COCCNc1ncnc2c1cnn2-c1cc(Cl)ccc1C	-7	14%[46.1 µM]	nt	nt	nt	nt
COc1ccc(-c2noc(CN(C(=O)c3ccccc3Cl)C(C)C)n2)cc1	-16	-27%[46.1 µM]	-2%[46.1 µM]	nt	nt	nt
CN(C(=S)NC(=O)C12CC3CC(CC(C3)C1)C2)c1ccc(O)cc1	-61*	nt	nt	nt	10%	nt
O=C(Nc1ccc(N2CCCCC2)c(Cl)c1)c1ccc2c(c1)OCCO2	-77*	-24%	-25%[46.1 µM]	12%	10µM*	nt
CCCn1c(=O)c2sccc2n2c(CCCC(=O)Nc3ccccc3F)nnc12	?	26%[46.1 µM]	nt	nt	nt	nt
Cc1nn(CCCC(=O)NCc2ccccc2)c(=O)c2nccn12	9	nt	nt	9%	8%	1µM*
O=C(Nc1ccc2cn[nH]c2c1)c1ccccc1F	92	?	?	339%	-12%	384%
CC1(C(=O)NCCc2ccccc2)Cc2c(-c3cccc(C(F)(F)F)c3)ccnc2O1 (stereo not drawn)	-62*	nt	nt	nt	nt	nt
O=C(Nc1ccn(Cc2c(F)c(F)cc(F)c2F)n1)c1ccc(COc2ccc(Cl)cc2Cl)o1	-38	?	?	nt	13µM*	?
CCCc1ccc(S(=O)(=O)N2CCC(c3nnc(-c4cccc(C)c4)o3)CC2)cc1	-78*	2%[46.1 µM]	-25%[46.1 µM]	nt	nt	nt
CCOc1ccc(OCCOCCn2c(-c3ccc(Cl)cc3)nc3ccccc3c2=O)cc1	5	0%[46.1 µM]	27%[46.1 µM]	nt	nt	nt
COc1ccc2c(c1)cc1n2CCN=C1N	12	2%	10µM*	?	-14%	-14%
Cc1ccc(/C=C2\SC(N3CCCCC3)=NC2=O)cc1	50	?	10%	-5%	-17%	390%
CCNC(=O)C1CCN(S(=O)(=O)c2ccc3c(c2)CCCN3C(C)=O)CC1	-9	16%[46.1 µM]	nt	nt	nt	nt
